Experimental findings from PubChem BioAssay are described below.

The subject of assay [1] is Wnt5a (protein binding on small-molecule microarray). The assay can be described thus: Wnt5a binders on small-molecule microarray, primary screen, biophysical, 635/667 nm fluorescence (AID 1142).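 Note: fluorescence read at 667 nm with signal to noise per printed feature.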 The settings on record: 635 nm fluorescence, higher = more signal.
A short description of assay [2]: cell viability in Huh7 cells, primary screen, cytotoxicity control for HCV replication inhibitor project, CellTiter-Glo luminescence, basal, 48 h (AID 1143).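 Note: Huh7 hepatoma cells carrying a hepatitis C replication reporter with no stimulus; test concentration not given here.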 The settings on record: Huh7 HCV replicon, higher = more signal, called active from +8 up or from −8 down. For orientation: ATP-based viability assays read luminescence as a measure of living cells.
Assay [3] can be described thus: P. aeruginosa biofilm formation inhibitors, primary screen, PAO1 strain, BacTiter-Glo luminescence, LB-PBS (AID 1144). The settings on record: 12 h, higher = more signal.
A short description of assay [4]: CREB reporter modulators without forskolin, primary screen, cell-based, PC12, CRE-LacZ reporter, unstimulated (AID 1145). The settings on record: no forskolin, luminescence, 4.5 h, higher = more signal, called active from +8 up or from −8 down.
Assay [5] is described as follows: CREB reporter modulators under forskolin, primary screen, cell-based, PC12, CRE-LacZ reporter, forskolin-stimulated (AID 1146).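 Note: PC12 cells with 6xCRE LacZ reporter stimulated by forskolin 10 µM; beta-galactosidase reporter signal reflecting CREB driven transcription.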 The settings on record: luminescence, 4.5 h, higher = more signal, called active from +8 up or from −8 down.
In assay [6] the target is Streptavidin (Streptomyces avidinii) (UniProt P22629). The assay can be described thus: streptavidin binders on small-molecule microarray, primary screen, artefact control for SMM compound annotation, biophysical, 635/667 nm fluorescence (AID 1147).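 Note: signal reflects streptavidin binding to arrayed compounds as a control protein.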 The settings on record: streptavidin binding, higher = more signal.
Streptavidin (Streptomyces avidinii), sequence (P22629 whole entry, looked up): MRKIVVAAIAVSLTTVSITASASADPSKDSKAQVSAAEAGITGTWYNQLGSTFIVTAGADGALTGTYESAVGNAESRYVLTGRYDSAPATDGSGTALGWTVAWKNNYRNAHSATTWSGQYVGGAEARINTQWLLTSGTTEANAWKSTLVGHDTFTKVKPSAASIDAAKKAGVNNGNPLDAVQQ
Assay [7] can be described thus: small-molecule binders of probe aInhba, primary screen, biochemical, small-molecule microarray, 635/667 nm fluorescence (AID 1148).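 Note: score merges 667nm spot fluorescence with signal-to-noise for antibody binding to printed compounds.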 The settings on record: higher = more signal.
Assay [8] addresses Torsin-1A (Homo sapiens) (UniProt O14656). Description: torsin A binders from cell lysate, primary screen, small-molecule microarray, wild-type, 635/667 nm (AID 1149). The settings on record: COS7 hTOR1A-WT lysate, 635 nm fluorescence, higher = more signal.
Assay [9] shares this target. The assay can be described thus: small-molecule binders of mutant TOR1A in lysate, primary screen, cell lysate, small-molecule microarray, COS7 lysate, 635/667 nm fluorescence (AID 1150).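 Note: score pools 667 nm emission and signal to noise measuring lysate protein binding.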 The settings on record: COS7 hTOR1A mutant lysate, 635 nm fluorescence, higher = more signal.
Assay [10] has as its system Sonic hedgehog protein (Shh). The assay can be described thus: small-molecule binders of Shh protein, primary screen, biochemical, small-molecule microarray, 635/667 nm fluorescence (AID 1151).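 Note: Shh protein binding to compounds spotted on small-molecule microarray slides; score combines spot fluorescence intensity with signal-to-noise across triplicate slides.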 The settings on record: small-molecule microarray binding, 635 nm fluorescence; higher = more signal.
A short description of assay [11]: E. coli DRC41 culture turbidity changes, primary screen, E. coli filamentation inducer project, strain DRC41, OD650, 48 h (AID 1152).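 Note: E. coli MC1000 strain DRC41 lacking acrAB efflux pump and sulA.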 The settings on record: E. coli DRC41 (acrAB sulA), higher = more signal, called active from +8 up or from −8 down.
Assay [12] can be described thus: small-molecule binders of probe aLefty1, primary screen, biochemical, small-molecule microarray, 635/667 nm fluorescence (AID 1153).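 Note: score merges spot fluorescence with signal-to-noise ratio from the scanned slide images.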 The settings on record: higher = more signal.
The nature of assay [13]: PSAC antagonists in infected red cells, primary screen, cell-based, P. falciparum Indochina, OD700, 1 h (AID 1154). The settings on record: P. falciparum Indochina infected RBC osmotic lysis, higher = more signal, called active from +8 up or from −8 down.
A short description of assay [14]: PSAC antagonists in infected red cells, primary screen, cell-based, P. falciparum Indochina, OD700, 2 h (AID 1155).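 Note: lysis reports solute entry through the parasite surface anion channel PSAC; channel blockers reduce lysis of infected cells.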 The settings on record: P. falciparum Indochina infected erythrocytes, osmotic lysis OD700; higher = more signal, called active from +8 up or from −8 down.
Assay [15] can be described thus: osmotic lysis modulators in infected erythrocytes, primary screen, PSAC antagonist project, cell-based, P. falciparum Indochina, OD700, 3 h (AID 1156). The settings on record: higher = more signal, called active from +8 up or from −8 down.
A short description of assay [16]: PSAC antagonists in infected red cells, primary screen, cell-based, P. falciparum Indochina, OD700, 18 h (AID 1157). The settings on record: P. falciparum Indochina infected erythrocytes, osmotic lysis OD700, 18 h; higher = more signal, called active from +8 up or from −8 down.
Assay [17] can be described thus: modulators of S6 phosphorylation in cells, primary screen, cell-based, A549, cytoblot, luminescence, serum-stimulated (AID 1158).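 Note: serum-stimulated A549 lung adenocarcinoma cells; signal is phosphorylated S6 detected by cytoblot immunostaining with HRP secondary.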 The settings on record: A549 phospho-S6 cytoblot, 5 h, higher = more signal.
Assay [18] concerns the target NADPH oxidase 2 (Homo sapiens) (UniProt P04839). Description: NOX2-dependent H2O2 signal modulators, primary screen, NOX inhibitor project, cell-based, HEK293-NOX2, PMA-stimulated, Amplex Red fluorescence (AID 1159). Note: test concentration not given here. The settings on record: 45 min, higher = more signal, called active from +8 up or from −8 down.
For assay [19], the target named is NADPH oxidase 4 (Homo sapiens) (UniProt Q9NPH5). The assay can be described thus: NOX4-dependent H2O2 signal modulators, primary screen, NOX inhibitor project, cell-based, HEK293-NOX4, tetracycline-induced, Amplex Red fluorescence (AID 1160). The settings on record: 45 min, higher = more signal, called active from +8 up or from −8 down.
NADPH oxidase 4 (Homo sapiens), sequence (Q9NPH5 whole entry, looked up): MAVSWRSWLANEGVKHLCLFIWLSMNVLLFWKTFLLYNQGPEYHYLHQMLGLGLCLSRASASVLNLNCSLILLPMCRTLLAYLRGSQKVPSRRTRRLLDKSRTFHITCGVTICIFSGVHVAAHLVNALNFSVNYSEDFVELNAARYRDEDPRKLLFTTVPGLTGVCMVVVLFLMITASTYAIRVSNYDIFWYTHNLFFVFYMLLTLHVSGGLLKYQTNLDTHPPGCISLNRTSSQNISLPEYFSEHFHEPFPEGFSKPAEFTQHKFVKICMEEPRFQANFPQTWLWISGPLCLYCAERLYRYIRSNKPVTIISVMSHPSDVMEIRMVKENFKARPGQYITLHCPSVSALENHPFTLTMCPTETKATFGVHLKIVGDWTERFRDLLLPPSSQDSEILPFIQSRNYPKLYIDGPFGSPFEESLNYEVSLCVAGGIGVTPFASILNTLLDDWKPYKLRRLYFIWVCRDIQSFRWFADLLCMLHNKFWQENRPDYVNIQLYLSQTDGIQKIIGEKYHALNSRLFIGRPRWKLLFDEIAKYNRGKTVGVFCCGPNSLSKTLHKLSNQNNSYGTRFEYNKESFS
Assay [20] addresses NADPH oxidase 5 (Homo sapiens) (UniProt Q96PH1). The assay can be described thus: NOX5-dependent H2O2 signal modulators, primary screen, NOX inhibitor project, cell-based, HEK293-NOX5, Amplex Red fluorescence (AID 1161). The settings on record: HEK293-NOX5, ionomycin, 45 min, higher = more signal.

Calls of active or inactive are those of the source. Unless noted, the rule behind the calls is not given here.

NADPH oxidase 5 (Homo sapiens), sequence (Q96PH1 whole entry, looked up): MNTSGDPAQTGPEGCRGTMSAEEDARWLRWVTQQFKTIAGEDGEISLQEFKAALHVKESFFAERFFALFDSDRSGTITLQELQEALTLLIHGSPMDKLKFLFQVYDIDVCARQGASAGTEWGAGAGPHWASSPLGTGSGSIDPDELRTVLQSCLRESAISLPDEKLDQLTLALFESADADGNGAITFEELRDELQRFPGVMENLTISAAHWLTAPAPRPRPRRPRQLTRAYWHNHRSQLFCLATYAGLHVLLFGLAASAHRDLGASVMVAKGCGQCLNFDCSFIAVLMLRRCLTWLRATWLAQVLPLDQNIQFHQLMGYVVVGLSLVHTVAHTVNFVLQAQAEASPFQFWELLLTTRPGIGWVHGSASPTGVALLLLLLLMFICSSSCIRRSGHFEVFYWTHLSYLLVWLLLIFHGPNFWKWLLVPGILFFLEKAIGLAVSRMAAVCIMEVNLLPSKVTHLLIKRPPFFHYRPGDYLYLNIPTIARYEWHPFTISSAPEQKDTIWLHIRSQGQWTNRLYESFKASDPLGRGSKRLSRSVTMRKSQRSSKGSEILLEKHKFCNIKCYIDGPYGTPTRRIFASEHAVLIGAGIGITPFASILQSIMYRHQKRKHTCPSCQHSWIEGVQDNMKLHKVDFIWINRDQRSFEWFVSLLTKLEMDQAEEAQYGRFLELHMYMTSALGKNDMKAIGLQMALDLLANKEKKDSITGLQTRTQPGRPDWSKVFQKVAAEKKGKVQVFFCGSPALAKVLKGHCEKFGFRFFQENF
NADPH oxidase 2 (Homo sapiens), sequence (P04839 whole entry, looked up): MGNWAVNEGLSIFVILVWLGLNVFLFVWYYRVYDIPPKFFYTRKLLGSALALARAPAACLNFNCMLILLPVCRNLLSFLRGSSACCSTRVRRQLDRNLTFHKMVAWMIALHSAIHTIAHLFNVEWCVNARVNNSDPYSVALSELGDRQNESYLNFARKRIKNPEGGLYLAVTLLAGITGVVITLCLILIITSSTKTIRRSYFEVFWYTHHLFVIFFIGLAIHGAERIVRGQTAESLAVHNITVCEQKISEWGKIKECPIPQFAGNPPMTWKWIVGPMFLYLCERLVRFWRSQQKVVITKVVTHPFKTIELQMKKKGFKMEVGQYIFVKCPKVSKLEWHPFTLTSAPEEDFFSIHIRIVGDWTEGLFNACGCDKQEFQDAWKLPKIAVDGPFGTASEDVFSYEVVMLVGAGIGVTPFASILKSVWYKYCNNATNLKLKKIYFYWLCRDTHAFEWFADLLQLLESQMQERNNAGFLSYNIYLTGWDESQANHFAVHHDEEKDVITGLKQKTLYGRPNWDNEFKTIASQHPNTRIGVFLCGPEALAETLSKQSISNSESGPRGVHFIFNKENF
Torsin-1A (Homo sapiens), sequence (O14656 whole entry, looked up): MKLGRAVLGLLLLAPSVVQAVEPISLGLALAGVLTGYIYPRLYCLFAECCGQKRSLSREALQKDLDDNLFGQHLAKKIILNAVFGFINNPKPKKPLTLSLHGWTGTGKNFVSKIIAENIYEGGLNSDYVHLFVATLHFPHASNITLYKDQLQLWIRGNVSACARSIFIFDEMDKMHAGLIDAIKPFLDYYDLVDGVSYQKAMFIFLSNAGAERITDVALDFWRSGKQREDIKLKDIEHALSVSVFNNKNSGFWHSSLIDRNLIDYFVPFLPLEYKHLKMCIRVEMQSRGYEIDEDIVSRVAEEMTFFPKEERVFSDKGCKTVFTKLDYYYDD

As to `C=CC[C@]1(C(N)=O)N=C(c2ccc(OCCCO)cc2)O[C@H]1c1ccccc1`, the composite z-score in assay [1] is 0.555; in assay [6], 0.186; in assay [7] it was -0.168; with Torsin-1A (Homo sapiens) [8], 2.79; with Torsin-1A (Homo sapiens) [9], 2.33; in [10], -0.406. Moreover, the composite z-score in [12] was -0.0057. Further, the z-score was -1.01 (inactive) in [2]; -0.717 (inactive) in assay [3]; 0.652 (inactive) in [4]; -0.806 (inactive) in assay [5]; -0.0378 (inactive) in assay [11]; 6.38 (inactive) in [13]. Moreover, the z-score was 1.44 (inactive) in assay [14]; 0.99 (inactive) in assay [15]; 0.765 (inactive) in assay [16]; -0.039 in [17]; 0.737 (inactive) in [18]; 0.676 (inactive) in assay [19]. For the same molecule, the z-score in assay [20] is 0.145.
Regarding `CC(C)CNC(=O)[C@@]1(Cc2ccccc2I)c2ccccc2C(=O)N(Cc2ccccc2C(F)(F)F)[C@H]1c1ccc(CO)cc1`, the composite z-score in assay [1] was -0.0971; in assay [6] it was -0.198; in [7] it was -0.128; in the assay with Torsin-1A (Homo sapiens) [8], -0.177; with Torsin-1A (Homo sapiens) [9], -0.185; in assay [10] it was -0.197. The composite z-score in [12] is -0.103. Further, the z-score in assay [2] is 0.0523 (inactive); in assay [3], 0.0415 (inactive); in assay [4], -0.295 (inactive); in assay [5], 1.04 (inactive); in [11] it was 0.0655 (inactive); in [13] it was 1.23 (inactive). For the same molecule, the z-score in assay [14] was 0.161 (inactive); in assay [15] it was 0.649 (inactive); in [16], 0.525 (inactive); in [17], -0.146; in [18], 0.285 (inactive); in [19] it was 0.0405 (inactive). Moreover, the z-score in [20] worked out at 0.401.
In the case of `C=C(CCCC)/C(=C/C[C@H](OC(C)=O)c1ccccc1OCCO)c1cnc2ccccc2c1`, the composite z-score was 0.382 in assay [1]; 0.36 in assay [6]; -0.157 in assay [7]; 0.0711 in the assay with Torsin-1A (Homo sapiens) [8]; 0.878 in the assay with Torsin-1A (Homo sapiens) [9]; 1.49 in assay [10]. In [12], the composite z-score was -0.0054. For the same molecule, the z-score in [2] is -1.45 (inactive); in assay [3], 0.489 (inactive); in assay [4] it was 4.07 (inactive); in [5], 0.55 (inactive); in [11] it was -0.413 (inactive); in [13], 17.5 (active). For the same molecule, the z-score in assay [14] was 2.17 (inactive); in [15], 1.32 (inactive); in [16] it was 0.996 (inactive); in assay [17] it was -0.0149; in assay [18], -1.41 (inactive); in assay [19], -0.361 (inactive). Moreover, in assay [20], the z-score is -1.62.
For `COC(=O)C(CC#Cc1ccc2c(c1)[C@]1(C(=O)N2)[C@H](c2ccccc2OCCO)N2[C@H](c3ccccc3)[C@H](c3ccccc3)OC(=O)[C@H]2[C@@H]1C(=O)O)C(=O)OC`, the composite z-score worked out at 0.231 in assay [1]; 0.517 in [6]; 0.29 in assay [7]; 0.19 with Torsin-1A (Homo sapiens) [8]; 1.14 with Torsin-1A (Homo sapiens) [9]; 0.279 in assay [10]. The same molecule registered a composite z-score in [12] of 0.169. The z-score in [2] is -0.323 (inactive); in assay [3], -0.367 (inactive); in assay [4], -0.375 (inactive); in assay [5] it was 1.86 (inactive); in assay [11], 0.456 (inactive); in assay [13], 4.94 (inactive). Also, the z-score in assay [14] is 0.569 (inactive); in [15] it was -7.69 (inactive); in assay [16], -0.0236 (inactive); in [17], -0.13; in assay [18] it was 1.79 (inactive); in [19], -0.0833 (inactive). The same molecule displayed a z-score in assay [20] of 0.036.
`NC(=O)[C@@H]1[C@H]2C(=O)O[C@H](c3ccccc3)[C@H](c3ccccc3)N2[C@H](c2ccc(O)cc2)[C@@]12C(=O)Nc1ccc(C#CC3=CCCCC3)cc12`: the composite z-score is 0.0867 in assay [1]; -0.102 in assay [6]; 0.468 in [7]; 0.558 in the assay with Torsin-1A (Homo sapiens) [8]; 0.281 with Torsin-1A (Homo sapiens) [9]; 2 in [10]. The composite z-score in [12] turned out to be 1.47. The z-score was -5.11 (inactive) in assay [2]; 0.403 (inactive) in [3]; 1.17 (inactive) in assay [4]; 0.117 (inactive) in assay [5]; -1.1 (inactive) in assay [11]; 1.78 (inactive) in assay [13]. Moreover, the z-score is 1.07 (inactive) in assay [14]; -0.491 (inactive) in assay [15]; 1.27 (inactive) in assay [16]; -0.7 in [17]; 0.615 (inactive) in assay [18]; 0.196 (inactive) in [19]. The z-score in assay [20] was -0.325.
